Out of some 1,100 compounds screened, about 70 (6%) were called active. Not shown: some 22% with an inconclusive outcome. Many of the other results were omitted from the sample, so actives are more common in it than they were. A number with no mark means an inactive call. Calls come from the whole dose curve; as a rule, active = well fitted curve in the direction sought with a large enough effect; inconclusive = small, poorly fitted or top-dose-only effect, or another doubt; inactive = no such curve, though single readings can be large or run the other way.
The compounds below were run against Polyunsaturated fatty acid lipoxygenase ALOX12 (Homo sapiens) (UniProt P18054) (assay: Confirmatory qHTS assay for inhibitors of human arachidonate 12S-lipoxygenase (ALOX12): Round 2). Conditions: purified human 12-LOX, xylenol orange absorbance; series mostly up to 125 µM; activity change, negative = inhibition: at the top concentration.
Excerpt: Assay Provider: Theodore R. Holman Ph.D. University of California, Santa Cruz, California Human lipoxygenase 12hLO is a member of the closely related lipoxygenase family of enzymes which catalyze the site-specific oxidation of arachidonic acid to various hormone precursor molecules and as such is a candidate for drug development in a variety of disease areas, such as cancer and inflammation. Inhibition of 12hLO activity was screened by utilizing arachidonic acid as a substrate. The extent of hydroperoxide product formation was measured by a secondary chromogenic reaction in which xylenol orange (XO, Sigma-Aldrich, cat. number 39,818-7) reacts with the ferric ions produced from the reaction between the hydroperoxide and ferrous ions. The Fe (III)-XO complex is characterized with red-shifted absorbance at 560 nm. A purified preparation of human 12hLO was supplied by Dr. Holman laboratory, University of California, Santa Cruz.
PROTOCOL TABLE SEQUENCE No. (e.g., 1, 2, 3, etc.); […] (e.g., Cells, Incubation, Reagent, etc.); VALUE; DESCRIPTION 1; Enzyme; 3 uL; 150 nM 12hLO enzyme solution dispensed in 1536-well Greiner black, clear bottom plates. 2; Compound; 23 nL; compounds and controls were added. 3; Incubate; 15 min; room temperature. 4; Substrate; 1 uL; 40 uM arachidonic acid (final concentration). 5; Incubate; 30 min; room temperature. 6; Reagent; 4 uL; Fe-XO solution was added to each well. 7; Incubation; 30 min; room temperature 8; Detector; absorbance; Read 1 at 405 nm absorbance using ViewLux (PerkinElmer) CCD imager. 9; Detector; absorbance; Read 2 at 573 nm absorbance using ViewLux (PerkinElmer) CCD imager. NOTES (numbers refer to sequence above) 1; 150 nM 12hLO (final concentration) in buffer solution (25 mM Hepes, 0.01% Triton X-100, pH 7.0) was dispensed in columns 1, 2, 5-48. Column 1 is neutral (100% activity). Buffer only was dispensed in columns 3 and 4 as no enzyme negative controls. The plates were covered with metal lids with gas-exchange holes. 2; Compounds were pin transferred via a Kalypsys Pin Tool (Wako USA) in column 5 - 48. Control compound was transferred in column 2, titration of nordihydroguaiaretic acid (NDGA, Sigma-Aldrich, N5023) with top concentration of 20 mM in DMSO then 1:3 dilution in duplicate. Dilution factor of 23 nL into 4 uL final assay volume. 3; Covered assay plates were incubated for 15 min at room temperature. 4; Substrate was added to start the reaction; 40 uM arachidonic acid (Sigma-Aldrich, St. Louis, MO) was dispensed throughout the plate. 6; Chromogenic detection reagent solution (divalent iron/xylenol orange, Fe-XO) was added to each well: 200 uM xylenol orange, 300 uM ferrous ammonium sulfate prepared freshly in 50 mM sulfuric acid. 8, 9; Two absorbance readouts were obtained at 405 nm and at 573 nm using a ViewLux high-throughput CCD plate imager (PerkinElmer). The 573 to 405 (Read 2 / Read 1) absorbance ratio was used to compute reaction progress.
% is set by controls: 0 for no effect and ±100 for the full control effect; potency is the fitted concentration of half-maximal effect.

Sequence of Polyunsaturated fatty acid lipoxygenase ALOX12 (Homo sapiens) (P18054 whole entry, looked up): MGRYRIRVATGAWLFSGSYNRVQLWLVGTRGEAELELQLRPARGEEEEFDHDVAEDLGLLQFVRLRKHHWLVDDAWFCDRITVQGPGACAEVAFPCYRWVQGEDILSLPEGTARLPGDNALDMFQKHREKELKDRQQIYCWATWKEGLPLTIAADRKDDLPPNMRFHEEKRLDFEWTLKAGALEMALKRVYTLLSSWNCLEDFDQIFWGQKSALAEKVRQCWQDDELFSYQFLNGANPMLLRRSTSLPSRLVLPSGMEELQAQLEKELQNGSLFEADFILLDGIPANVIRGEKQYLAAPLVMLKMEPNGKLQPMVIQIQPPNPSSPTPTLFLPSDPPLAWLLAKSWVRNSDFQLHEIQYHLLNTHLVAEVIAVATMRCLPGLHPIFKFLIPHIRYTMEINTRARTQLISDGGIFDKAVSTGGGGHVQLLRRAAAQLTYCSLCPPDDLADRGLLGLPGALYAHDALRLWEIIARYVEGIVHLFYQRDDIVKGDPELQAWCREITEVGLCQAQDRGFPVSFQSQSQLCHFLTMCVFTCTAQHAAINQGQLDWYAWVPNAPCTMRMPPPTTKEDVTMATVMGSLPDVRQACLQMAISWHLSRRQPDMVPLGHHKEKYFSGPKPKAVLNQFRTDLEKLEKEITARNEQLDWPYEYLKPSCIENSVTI

SMILES	Potency	activity change, negative = inhibition
O=C(N1CCCC1)N1CCn2c(nnc2-c2cncc(Br)c2)C1	–	-10.2%
Cc1noc(C)c1C(=O)N1Cc2ccccc2CC2(CCCN(CC3CCNC3)C2)C1 (configuration not stated)	–	-14.1%
Cc1cccc(-c2cnc3n[nH]c(-c4ccc5c(c4)OCO5)c3n2)c1	–	-11.5% [at 64.5 µM]
O=C1CCN(C(=O)[C@@H]2CCCN2Cc2ccc(C(F)(F)F)cc2)CCCCCCN1	–	0.301% [at 64.5 µM]
c1cc(NCCN2CCCC2)ccn1	–	-4.41% [at 233 µM]
O=C1NCc2ccccc2CC12CCN(Cc1ccc(Cl)cc1)CC2	–	-21.7%
Cc1cc(C(=O)N2CCC(F)CC2)c2c(C3CCCN3)noc2n1 (configuration not stated)	–	-10.6%
CCn1cc(-c2ccc(C)cc2)cc1C(=O)N1CCN(c2ccccn2)CC1	–	-19.2% [at 64.5 µM]
COc1ccccc1CNC(=O)Nc1cccs1	21.7 µM (active)	–
CN1CC(=O)N(C2CCCNC2)Cc2c(NC3CCCCCC3)ncnc21 (configuration not stated)	–	-16.7%
CCCC(=O)N1Cc2ccccc2CC2(CCN(Cc3ccc(O)cc3)C2)C1 (configuration not stated)	–	-12.5%
O=C(OCC#CCSc1nnc(-c2cccc3ccccc23)o1)c1ccsc1	–	-10.6% [at 64.5 µM]
O=C(c1ccc(Cl)cc1)N1CC2(CCCN(Cc3ccc(Cl)cc3)C2)Cc2ccccc21 (configuration not stated)	4.94 µM (active)	–
C[C@]1(CO)[C@H]2Cc3sc(NC(=O)c4ccnc(Cl)c4)nc3[C@@H](CC(=O)O)[C@]2(C)CC[C@H]1O	–	-0.718% [at 64.5 µM]
O=C(c1ccc(Cl)cc1)N1CC2(CCCN(Cc3ccccn3)C2)Cc2ccccc21 (configuration not stated)	–	-27.8%
COc1ccc(-c2nc(C3CC3)nc3c2CN([S+](=O)([O-])c2ccccc2)CC3)cc1	–	-25.8%
O=C(O)CCCC(=O)N1Cc2ccccc2CC2(CCCN2Cc2ccccc2)C1 (configuration not stated)	–	-17.9%
C=CCn1cc(CN(Cc2ccco2)Cc2cccs2)c(C)n1	10 µM (active)	–
O=C(c1ccc(C(F)(F)F)cc1)N1CCC2(CC1)C(=NC1CCCCC1)NC(=O)N2c1cc(F)cc(F)c1	–	-16.1%
COC(=O)[C@@H]1Cc2nc[nH]c2CN1C1CCOCC1	–	10.7% [at 233 µM]
CCOc1ccccc1CN1CCCCC12Cc1ccccc1CNC2=O (configuration not stated)	–	-12.7%
Cc1cc(C)cc(-c2ccc(CN3CCCC(c4nc5ccc(F)cc5c(=O)[nH]4)C3)cc2)c1 (configuration not stated)	–	-20.9%
COc1cccc(CNc2ccc([S+](=O)([O-])Nc3cc4ccccc4s3)cc2)c1O	19.3 µM (active)	–

SMILES	Potency	activity change, negative = inhibition
CCC(=O)NC(c1ccco1)c1cc(Cl)c2cccnc2c1OC (configuration not stated)	–	10.7% [at 64.5 µM]
O=C(O)c1ccc(-c2cnccn2)cc1	–	-16.6% [at 233 µM]
CC(=O)N1CCn2cc(C(=O)N3CCOCC3)nc2C1	–	-9.94%
O=C(Nc1ccc(-c2cccc(F)c2)cc1)C1CCCN1Cc1cnc[nH]1 (configuration not stated)	–	13.7% [at 64.5 µM]
COC(=O)[C@H](c1ccccc1Cl)N1CCc2sccc2C1	–	-3.69%
O=C(C1CCCC1)N1Cc2ccccc2CC2(CCN(Cc3ccncc3)C2)C1 (configuration not stated)	–	-11.8%
COc1ccc(-c2noc([C@@H]3Cc4nc[nH]c4CN3C(=O)NC3CCCCC3)n2)cc1	10 µM (active)	–
O=c1n(-c2cccc(Cl)c2)nc2n1CCN([S+](=O)([O-])c1cccs1)C2	–	-15.3%
C[S+](=O)([O-])N1CC2(Cc3ccccc3NC2=O)C1	–	-1.61%
O=Cc1cccc(N2CCN(C(=O)c3ccc4c(c3)OCO4)CC2=O)c1	–	-11%
NCc1ccc(-c2cccc(Cl)c2)cc1	–	-14.7%
CCOC(=O)Cn1c(=O)n(-c2ccccc2OC)c2nc(-c3ccccc3F)nc(C(N)=O)c21	11 µM (active)	–
Cc1ccc(NC(=O)N2Cc3[nH]cnc3C[C@H]2c2nc(-c3ccc4ccccc4c3)no2)cc1	–	3.35% [at 64.5 µM]
COc1cccc(N2C(=O)NC(=NC3CCCCC3)C23CCCN([S+](=O)([O-])c2cccs2)C3)c1 (configuration not stated)	–	-25.9%
CCCCNc1oc(-c2cccc3ccccc23)nc1C#N	19.3 µM (active)	–
CNc1oc(C2CCCC2)nc1C#N	–	18.7% [at 64.5 µM]
O=c1n(-c2cccc(Cl)c2)nc2n1CCN([S+](=O)([O-])c1ccccc1)C2	–	-36%
CCC(=O)NC(c1cc(Cl)c2cccnc2c1O)C1CC1 (configuration not stated)	12.2 µM (active)	–
CN1CC(=O)N(C2CCCNC2)Cc2c(NC3CCC3)ncnc21 (configuration not stated)	–	-14.2%
CN1CC(=O)N(C2CCCNCC2)Cc2c(NCC3CC3)ncnc21 (configuration not stated)	–	-7.12%
CCCc1nc(C)cc(N2CCC(NCCc3ccc(Cl)cc3)CC2)n1	2.24 µM (active)	–
Cc1ccc(CCN2CCCCC23Cc2ccccc2CN(C(=O)CCCC(=O)O)C3)cc1 (configuration not stated)	–	-13.9%
O=C(c1cc(C2CC2)nc2onc(C3CCCN3)c12)N1CCC(F)CC1 (configuration not stated)	–	-12.7%

SMILES	Potency	activity change, negative = inhibition
Cn1ccnc1C(O)c1cc2n(n1)CCN(S(=O)(=O)C1CC1)C2 (configuration not stated)	–	1.79% [at 64.5 µM]
c1ccc(COCCCc2cnc[nH]2)cc1	–	-4.41%
Cc1ccc(CN2CCC3(CC2)Cc2ccccc2CNC3=O)cc1C	–	-18.2%
O=C1Nc2ccccc2CN(CC2CCCCC2)C12CCNCC2	49.4 µM (active)	–
COCCNC(=O)c1cc(C)nc2onc(C3CCCNC3)c12 (configuration not stated)	–	-16.4%
CC(C)Nc1oc(-c2cccc3ccccc23)nc1C#N	–	11.9% [at 64.5 µM]
CNc1oc(-c2ccc(Cl)c(Cl)c2)nc1C#N	–	-1.38% [at 64.5 µM]
COc1cccc(N2C(=O)NC(=NC3CCCC3)C23CCCN(CC2CC2)C3)c1 (configuration not stated)	–	-17.4%
Cc1ccc(CN2CCC3(Cc4ccccc4CNC3=O)C2)cc1C (configuration not stated)	–	-25.3%
COc1ccc(C(=O)N2CC(Oc3ccc4c(c3)OCO4)C2)cc1	–	-21.1%
O=C(c1cc(-c2ccco2)nn1-c1cccc(Cl)c1)N1CCCCC1	9.68 µM (active)	–
O=C(c1ccccc1F)N1CCn2c(nnc2C2CCNCC2)C1	–	-11.9%
O=C1NCc2ccccc2CC12CCN(Cc1cccc(Br)c1)C2 (configuration not stated)	–	-17.3%
Cc1ccc(-c2ccccc2CN)c(C)c1	–	-9.84%
CCOCCNc1ncnc2c1CN(C1CCNCC1)C(=O)CN2C	–	-10.1%
c1ccc(NCCN2CCCC2)cc1	–	-22.6% [at 233 µM]
N#Cc1ccc(CN2CCn3c(nn(-c4cccc(Cl)c4)c3=O)C2)cc1	–	-26.4%
CC(=O)NCc1cc(Cl)c2cccnc2c1O	1.93 µM (active)	–
COc1ccc(OC2CN(Cc3cccc4ccccc34)C2)cc1	–	-3.44%
COc1ccc(Nc2cnc3ccc(-c4cccc(CO)c4)nn23)cc1OC	–	-2.32% [at 64.5 µM]
O=C(C1CCCC1)N1Cc2ccccc2CC2(CCN(Cc3cccnc3)C2)C1 (configuration not stated)	–	-28.9%

Source: PubChem BioAssay AID1671189 (National Center for Advancing Translational Sciences (NCATS), 2021)
